In all, about 5,500 compounds went through this assay and about 2,000 (36%) were called active. Not shown: some 18% with an inconclusive outcome. Cut-off read from the data, not from the text of the source: active = normalized growth mostly below about 0.91 (no sharp cut-off); inconclusive = no clear call, values can overlap the other calls; inactive = mostly above about 0.92. The list shows a part of the results.
Assay: chemical genetic growth profiling, strain panel (AID 1159580);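 note: tested at 20 µM; growth read once vehicle control cultures reached saturation at 30 °C; 1 = growth at the plate median or of vehicle wells; lower values mean less growth of the strain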
Details: growth OD
[1] = S. cerevisiae deletion strains, locus YHR030C, strain SLT2, stronger effect = lower value
[2] = S. cerevisiae deletion strains, locus YJL187C, strain SWE1, stronger effect = lower value

Measured: normalized growth

COC(=O)Nc1nc2ccc(S(=O)c3ccccc3)cc2[nH]1 (centres undefined)
inactive: S. cerevisiae deletion strains, locus YAL021C, strain ccr4, stronger effect = lower value 1.01 | S. cerevisiae deletion strains, locus YAL026C, strain drs2, stronger effect = lower value 0.986 | S. cerevisiae deletion strains, locus YAL030W, strain snc1, stronger effect = lower value 0.997 | S. cerevisiae deletion strains, locus YBL061C, strain skt5, stronger effect = lower value 0.995 | S. cerevisiae deletion strains, locus YBR009C, strain hhf1, stronger effect = lower value 0.999 | S. cerevisiae deletion strains, locus YBR023C, strain chs3, stronger effect = lower value 0.993 | S. cerevisiae deletion strains, locus YBR171W, strain sec66, stronger effect = lower value 0.971 | S. cerevisiae deletion strains, locus YBR231C, strain swc5, stronger effect = lower value 0.993 | S. cerevisiae deletion strains, locus YBR279W, strain paf1, stronger effect = lower value 0.994 | S. cerevisiae deletion strains, locus YCL011C, strain gbp2, stronger effect = lower value 1.01 | S. cerevisiae deletion strains, locus YCL016C, strain dcc1, stronger effect = lower value 1.01 | S. cerevisiae deletion strains, locus YCL061C, strain MRC1, stronger effect = lower value 0.994 | S. cerevisiae deletion strains, locus YCL069W, strain vba3, stronger effect = lower value 0.988 | S. cerevisiae deletion strains, locus YCR088W, strain abp1, stronger effect = lower value 0.998 | S. cerevisiae deletion strains, locus YDL005C, strain med2, stronger effect = lower value 0.994 | S. cerevisiae deletion strains, locus YDL040C, strain nat1, stronger effect = lower value 1 | S. cerevisiae deletion strains, locus YDR001C, strain nth1, stronger effect = lower value 0.983 | S. cerevisiae deletion strains, locus YDR069C, strain doa4, stronger effect = lower value 0.99 | S. cerevisiae deletion strains, locus YDR137W, strain rgp1, stronger effect = lower value 0.996 | S. cerevisiae deletion strains, locus YDR159W, strain sac3, stronger effect = lower value 0.966 | S. cerevisiae deletion strains, locus YDR195W, strain ref2 0.969 | S. cerevisiae deletion strains, locus YDR297W, strain sur2, stronger effect = lower value 0.997 | S. cerevisiae deletion strains, locus YDR334W, strain swr1, stronger effect = lower value 0.983 | S. cerevisiae deletion strains, locus YDR335W, strain msn5, stronger effect = lower value 0.973 | S. cerevisiae deletion strains, locus YDR392W, strain spt3, stronger effect = lower value 1 | S. cerevisiae deletion strains, locus YEL003W, strain gim4, stronger effect = lower value 0.962 | S. cerevisiae deletion strains, locus YEL037C, strain rad23, stronger effect = lower value 0.993 | S. cerevisiae deletion strains, locus YEL061C, strain CIN8 (second series), stronger effect = lower value 0.983 | S. cerevisiae deletion strains, locus YER015W, strain faa2, stronger effect = lower value 0.995 | S. cerevisiae deletion strains, locus YER016W, strain bim1, stronger effect = lower value 0.986 | S. cerevisiae deletion strains, locus YER111C, strain swi4, stronger effect = lower value 0.986 | S. cerevisiae deletion strains, locus YER155C, strain BEM2 (second series), stronger effect = lower value 0.953 | S. cerevisiae deletion strains, locus YFR010W, strain ubp6, stronger effect = lower value 0.988 | S. cerevisiae deletion strains, locus YGL167C, strain pmr1, stronger effect = lower value 0.984 | S. cerevisiae deletion strains, locus YGL173C, strain kem1, stronger effect = lower value 0.991 | S. cerevisiae deletion strains, locus YGL227W, strain vid30, stronger effect = lower value 0.986 | S. cerevisiae deletion strains, locus YGL240W, strain doc1, stronger effect = lower value 0.967 | S. cerevisiae deletion strains, locus YGL253W, strain hxk2, stronger effect = lower value 0.998 | S. cerevisiae deletion strains, locus YHR013C, strain ard1, stronger effect = lower value 1.02 | S. cerevisiae deletion strains, locus YHR027C, strain rpn1, stronger effect = lower value 0.989 | [1] 1.03 | S. cerevisiae deletion strains, locus YHR079C, strain IRE1, stronger effect = lower value 1.02 | S. cerevisiae deletion strains, locus YHR142W, strain chs7, stronger effect = lower value 0.994 | S. cerevisiae deletion strains, locus YJL092W, strain hpr5, stronger effect = lower value 0.984 | S. cerevisiae deletion strains, locus YJL095W, strain BCK1 (second series), stronger effect = lower value 1 | S. cerevisiae deletion strains, locus YJL095W, strain BCK1, stronger effect = lower value 0.972 | S. cerevisiae deletion strains, locus YJL115W, strain asf1, stronger effect = lower value 0.985 | S. cerevisiae deletion strains, locus YJL129C, strain trk1, stronger effect = lower value 0.981 | S. cerevisiae deletion strains, locus YJL154C, strain vps35, stronger effect = lower value 0.987 | S. cerevisiae deletion strains, locus YJL164C, strain tpk1, stronger effect = lower value 1.01 | S. cerevisiae deletion strains, locus YJL166W, strain qcr8, stronger effect = lower value 0.975 | [2] 0.984 | S. cerevisiae deletion strains, locus YJR066W, strain TOR1, stronger effect = lower value 0.975 | S. cerevisiae deletion strains, locus YKL160W, strain elf1, stronger effect = lower value 0.99 | S. cerevisiae deletion strains, locus YKR026C, strain gcn3, stronger effect = lower value 0.979 | S. cerevisiae deletion strains, locus YKR091W, strain srl3, stronger effect = lower value 1 | S. cerevisiae deletion strains, locus YLL001W, strain dnm1, stronger effect = lower value 0.976 | S. cerevisiae deletion strains, locus YLL026W, stronger effect = lower value 1 | S. cerevisiae deletion strains, locus YLL041C, strain sdh2, stronger effect = lower value 0.99 | S. cerevisiae deletion strains, locus YLR027C, strain aat2, stronger effect = lower value 0.989 | S. cerevisiae deletion strains, locus YLR113W, strain HOG1, stronger effect = lower value 0.982 | S. cerevisiae deletion strains, locus YLR221C, strain rsa3, stronger effect = lower value 1.01 | S. cerevisiae deletion strains, locus YLR258W, strain gsy2, stronger effect = lower value 0.984 | S. cerevisiae deletion strains, locus YLR262C, strain YPT6 (second series), stronger effect = lower value 0.987 | S. cerevisiae deletion strains, locus YLR320W, strain mms22, stronger effect = lower value 1 | S. cerevisiae deletion strains, locus YLR342W, strain FKS1, stronger effect = lower value 0.991 | S. cerevisiae deletion strains, locus YLR357W, strain rsc2, stronger effect = lower value 0.993 | S. cerevisiae deletion strains, locus YLR370C, strain arc18, stronger effect = lower value 0.998 | S. cerevisiae deletion strains, locus YLR384C, strain iki3, stronger effect = lower value 0.986 | S. cerevisiae deletion strains, locus YML120C, strain ndi1, stronger effect = lower value 0.998 | S. cerevisiae deletion strains, locus YMR058W, strain fet3, stronger effect = lower value 0.993 | S. cerevisiae deletion strains, locus YMR125W, strain sto1, stronger effect = lower value 0.982 | S. cerevisiae deletion strains, locus YMR129W, stronger effect = lower value 0.99 | S. cerevisiae deletion strains, locus YMR205C, strain PFK2, stronger effect = lower value 0.982 | S. cerevisiae deletion strains, locus YMR231W, strain pep5, stronger effect = lower value 0.98 | S. cerevisiae deletion strains, locus YNL071W, strain lat1, stronger effect = lower value 0.994 | S. cerevisiae deletion strains, locus YNL183C, strain NPR1, stronger effect = lower value 0.971 | S. cerevisiae deletion strains, locus YNL209W, strain ssb2, stronger effect = lower value 1.01 | S. cerevisiae deletion strains, locus YNL248C, strain rpa49, stronger effect = lower value 1.01 | S. cerevisiae deletion strains, locus YNL322C, strain KRE1 (second series), stronger effect = lower value 0.998 | S. cerevisiae deletion strains, locus YNR049C, strain mso1, stronger effect = lower value 0.977 | S. cerevisiae deletion strains, locus YOR001W, strain rrp6, stronger effect = lower value 0.982 | S. cerevisiae deletion strains, locus YOR070C, strain gyp1, stronger effect = lower value 0.999 | S. cerevisiae deletion strains, locus YOR080W, strain dia2, stronger effect = lower value 0.974 | S. cerevisiae deletion strains, locus YOR083W, strain WHI5, stronger effect = lower value 0.991 | S. cerevisiae deletion strains, locus YOR106W, strain vam3, stronger effect = lower value 1 | S. cerevisiae deletion strains, locus YOR231W, strain MKK1, stronger effect = lower value 1 | S. cerevisiae deletion strains, locus YOR265W, strain rbl2, stronger effect = lower value 0.992 | S. cerevisiae deletion strains, locus YOR270C, strain vph1, stronger effect = lower value 1 | S. cerevisiae deletion strains, locus YOR290C, strain snf2, stronger effect = lower value 1.01 | S. cerevisiae deletion strains, locus YPL051W, strain arl3, stronger effect = lower value 0.993 | S. cerevisiae deletion strains, locus YPL078C, strain atp4, stronger effect = lower value 0.963 | S. cerevisiae deletion strains, locus YPL106C, strain sse1, stronger effect = lower value 0.99 | S. cerevisiae deletion strains, locus YPL240C, strain hsp82, stronger effect = lower value 1 | S. cerevisiae deletion strains, locus YPL256C, strain CLN2, stronger effect = lower value 1.01

COC(=O)c1cccc(NC(=O)CC2C(=O)NCCN2C(=O)c2cccs2)c1 (centres undefined)
inactive: S. cerevisiae deletion strains, locus YAL013W, strain DEP1, stronger effect = lower value 1.02 | S. cerevisiae deletion strains, locus YBR229C, strain ROT2, stronger effect = lower value 1.02 | S. cerevisiae deletion strains, locus YDL101C, strain DUN1, stronger effect = lower value 1 | S. cerevisiae deletion strains, locus YDL134C, strain PPH21, stronger effect = lower value 1.04 | S. cerevisiae deletion strains, locus YDR150W, strain NUM1, stronger effect = lower value 0.982 | S. cerevisiae deletion strains, locus YEL061C, strain CIN8, stronger effect = lower value 1.01 | S. cerevisiae deletion strains, locus YGR078C, strain PAC10, stronger effect = lower value 1.01 | [1] 1.07 | S. cerevisiae deletion strains, locus YHR087W, strain rtc3, stronger effect = lower value 0.987 | [2] 0.989 | S. cerevisiae deletion strains, locus YJR043C, strain POL32, stronger effect = lower value 1.02 | S. cerevisiae deletion strains, locus YJR075W, strain HOC1, stronger effect = lower value 1.01 | S. cerevisiae deletion strains, locus YLR039C, strain RIC1, stronger effect = lower value 1.02 | S. cerevisiae deletion strains, locus YLR058C, strain SHM2 (second series), stronger effect = lower value 0.996 | S. cerevisiae deletion strains, locus YLR085C, strain ARP6, stronger effect = lower value 0.997 | S. cerevisiae deletion strains, locus YLR262C, strain YPT6, stronger effect = lower value 1.08 | S. cerevisiae deletion strains, locus YML094W, strain GIM5, stronger effect = lower value 0.993 | S. cerevisiae deletion strains, locus YMR219W, strain ESC1, stronger effect = lower value 1.01 | S. cerevisiae deletion strains, locus YMR263W, strain SAP30, stronger effect = lower value 0.958 | S. cerevisiae deletion strains, locus YMR307W, strain GAS1, stronger effect = lower value 1.01 | S. cerevisiae deletion strains, locus YNL128W, strain TEP1, stronger effect = lower value 1.01 | S. cerevisiae deletion strains, locus YNL153C, strain GIM3, stronger effect = lower value 1.01 | S. cerevisiae deletion strains, locus YNL298W, strain CLA4 (second series), stronger effect = lower value 1.04 | S. cerevisiae deletion strains, locus YNL322C, strain KRE1, stronger effect = lower value 1 | S. cerevisiae deletion strains, locus YNR030W, strain Alg12, stronger effect = lower value 1.03 | S. cerevisiae deletion strains, locus YPL055C, strain LGE1, stronger effect = lower value 0.941 | S. cerevisiae deletion strains, locus YPL241C, strain CIN2, stronger effect = lower value 1.01 | S. cerevisiae deletion strains, locus YPR135W, strain CTF4, stronger effect = lower value 1.1 | S. cerevisiae strains, strain wild type, stronger effect = lower value 1.02

Reference: PubChem BioAssay AID1159580 (chemical genetic matrix, 2015)
